ATXN viability: Viability Counterscreen for Primary qHTS for Inhibitors of ATXN expression. Potency, µM (titrated, usually from 56.7 µM), hits mostly cytotoxic. hit rate 0.49% among 400,000. S2 cells (HEK-293 line with an ATXN2-luciferase reporter) viability, CellTiter-Fluor protease fluorescence, 24 h; note: nearly all actives have a fitted effect of over 40% in size
HepG2 tox-1: qHTS for Inhibitors of TGF-b: Cytotox Counterscreen; HepG2 CAGA-GFP viability, ATP luminescence, 18 h; Potency, µM (highest dose often 46.1 µM), without a hit: top-dose activity change, negative = cytotoxicity, actives largely listed as cytotoxic; hit rate 0.76% among 410,000; AID 588856, 2011
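CellTiter-Glo luminescence gave cytotoxicity after 18 hours at 37 degrees C. The cells were HepG2 CAGA-GFP in 1% FBS DMEM, stimulated with 500 pg/mL TGF-beta after compound addition. %Activity was normalised to no-cell wells (complete cell-killing) and DMSO (no toxicity), and curves were fitted and classified.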
ATXN2 expr inh: Primary qHTS for Inhibitors of ATXN expression. HEK-293 ATXN2-luciferase reporter, luminescence, 24 h. Potency, µM (highest dose often 57 µM), without a hit: at the top dose activity change, negative = inhibition, most hits filed as inhibitors. hit rate 0.72% among 360,000; note: % is set by controls: 0 for no effect and ±100 for the full control effect; nearly all actives have a fitted effect of over 55% in size
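qHTS (up to 57 uM final) was run with 24 h compound exposure of reporter cells at 37 °C. Each well was multiplexed: SteadyGlo luminescence measured ATXN2-luciferase expression after a fluorogenic Gly-Phe-AFC viability readout (25 uM final).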
TGFb inhibitor: qHTS for Inhibitors of TGF-b. Potency, µM (top dose mostly 46.1 µM), for inactives: top-dose activity, negative = inhibition, usual class: inhibitors. hit rate 1.2% among 410,000. HepG2 CAGA-GFP TGF-b/SMAD3 reporter, GFP fluorescence, 18 h; TGF-beta stimulated, 500 pg/mL final; note: % is set by controls: 0 for no effect and ±100 for the full control effect; nearly all actives have a fitted effect of over 65% in size
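Inhibition of TGF-beta-driven CAGA-GFP reporter expression in HEPG2 cells is measured by cellular GFP fluorescence after 18 h stimulation with 500 pg/mL recombinant TGF-beta in 1% FBS medium at 37 degrees C.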
DT40 TDP1 CPT: qHTS for Inhibitors of human tyrosyl-DNA phosphodiesterase 1 (TDP1): qHTS in cells in presence of CPT. chicken DT40 Tdp1-/-;hTDP1 cells + 20 nM CPT, ATP luminescence, 48 h. Potency, µM (series often up to 46.2 µM), for the others: top-dose activity change, negative = growth inhibition, most hits filed as inhibitors. hit rate 12% among 420,000. AID 686979, 2013; note: % is set by controls: 0 for no effect and ±100 for the full control effect; nearly all actives have a fitted effect of over 55% in size
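Chicken DT40 Tdp1-/- cells complemented with human TDP1, 400 cells/well, exposed to compounds plus 20 nM camptothecin for at least 48 h at 37 C; viability read as ATP content by CellTiter-Glo luminescence.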
TDP1 cell noCPT: qHTS for Inhibitors of human tyrosyl-DNA phosphodiesterase 1 (TDP1): qHTS in cells in absence of CPT. DT40 Tdp1-/- hTDP1 cells, no CPT, ATP luminescence, 48 h. Potency, µM (highest dose often 46.2 µM), without a hit: at the highest dose activity change, negative = growth inhibition, hits mostly inhibitors. hit rate 15% among 420,000; note: % is set by controls: 0 for no effect and ±100 for the full control effect; nearly all actives have a fitted effect of over 55% in size
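Growth of hTDP1-complemented DT40 Tdp1-knockout cells is measured by ATP luminescence after at least 48 hr compound exposure at 37 °C, with DMSO substituting for the 20 nM CPT used in the parallel screen.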
TGFb CAGA inh: qHTS for Inhibitors of TGF-b: Confirmation of Cherry Picks; hit rate 63% among 1,600; Potency, µM (doses to about 46.1 µM), without a hit: at the top dose activity, negative = inhibition, hits mostly inhibitors; shares compounds with TGFb inhibitor; HepG2 CAGA-GFP TGF-b reporter, GFP fluorescence, 18 h; cells stimulated with TGF-beta, 500 pg/mL; note: % is set by controls: 0 for no effect and ±100 for the full control effect; nearly all actives have a fitted effect of over 65% in size
HepG2 tox-2: qHTS for Inhibitors of TGF-b: Cytotox Counterscreen for Cherry Picks; shares compounds with TGFb inhibitor; HepG2 CAGA-GFP viability, ATP luminescence, 18 h; cells stimulated with TGF-beta, 500 pg/mL; Potency, µM (series often up to 46.1 µM), without a hit: at the top dose activity, negative = cytotoxicity, most hits filed as inhibitors; hit rate 27% among 1,600; AID 720535, 2013; note: % is set by controls: 0 for no effect and ±100 for the full control effect; nearly all actives have a fitted effect of over 70% in size
CCL64 TGFb inh: qHTS for Inhibitors of TGF-b: CCL64 Cells Orthogonal Assay for Cherry Picks; hit rate 41% among 1,600; AID 720536, 2013; shares compounds with TGFb inhibitor; CCL64 CAGA-GFP reporter, TGF-b stimulated, GFP fluorescence, 18 h; Potency, µM (titrated, usually from 46.1 µM), for inactives: top-dose activity, negative = inhibition, usual class: inhibitors; note: nearly all actives have a fitted effect of over 65% in size
TGFb COP inh: qHTS for Inhibitors of TGF-b: Hit Validation in HepG2 Cells using COP promoter | shares compounds with TGFb inhibitor | HepG2 COP-GFP TGF-b reporter, GFP fluorescence, 18 h; cells stimulated by added recombinant TGF-beta | Potency, µM (series often up to 46.1 µM), inactives show at the top dose activity, negative = inhibition, actives largely listed as inhibitors | hit rate 3% among 1,600; note: nearly all actives have a fitted effect of over 70% in size
An asterisk follows results filed as active; i = inactive; ? = inconclusive; . = not tested or not shown. Hits are enriched below; roughly 17% of the tested compounds scored in any of these assays. Calls come from the whole dose curve; as a rule, active = well fitted curve in the direction sought with a large enough effect; inconclusive = small, poorly fitted or top-dose-only effect, or another doubt; inactive = no such curve, though single readings can be large; an effect the other way counts as inactive or inconclusive. Potency is the fitted concentration of half-maximal effect.

SMILES	ATXN viability	HepG2 tox-1	ATXN2 expr inh	TGFb inhibitor	DT40 TDP1 CPT	TDP1 cell noCPT	TGFb CAGA inh	HepG2 tox-2	CCL64 TGFb inh	TGFb COP inh
C/C=C1\COC(C(=O)NCc2ccccc2)(C(F)(F)F)C=C1C=C1CCCCC1 (centres undefined)	i	-12.2%	-8.5%	11.2µM*	?	?	?	-24.4%	?	-0.2%
O=S(=O)(/C(=C\c1ccc(C(F)(F)F)cc1)c1nc2ccccc2[nH]1)c1ccccc1	7.08µM*	17.8µM*	5.01µM*	4.47µM*	2.06µM*	2.06µM*	2.91µM*	2.59µM*	3.26µM*	?
Cc1ccc(-c2cc(N)n(-c3ccc(C)cc3)n2)cc1	i	2.8%	65.0%	-6.0%	?	?	.	.	.	.
O=C1Nc2ccccc2N=C(c2ccc3c(c2)OCO3)C1N(C(=O)c1ccnc2ccccc12)c1ccccc1 (centres undefined)	?	-13.4%	-36.5%	15.8µM*	20.6µM*	18.4µM*	23.1µM*	-23.6%	?	49.0%
CS(=O)(=O)Nc1ccccc1C(=O)Nc1cc(Cl)cc(Cl)c1	?	-26.2%	22.4µM*	7.08µM*	18.4µM*	18.4µM*	7.31µM*	?	8.2µM*	56.6%
Cc1ccc(-c2nc(Nc3ccc(O)cc3)c3ccccc3n2)cc1	i	-119.3%	14.4%	?	?	20.6µM*	?	?	14.6µM*	100.0%
CN(CCOc1ccccc1)CC(=O)Nc1ccc(S(=O)(=O)N2CCCC2)cc1	i	-51.6%	.	-28.6%	?	?	.	.	.	.
Clc1cccc(Cc2c(-c3cccc(Br)c3)nc3ccc(Br)cn23)c1	?	-6.8%	25.9%	?	?	?	.	.	.	.
COc1ccc(CCNc2c3ccccc3nc3ccccc23)cc1OC	?	-49.1%	?	15.8µM*	?	20.6µM*	14.6µM*	20.6µM*	25.9µM*	-19.0%
Cc1ccc(C(=O)N/C(=C\c2cn(C)c3ccccc23)C(=O)NCCCN2CCOCC2)cc1	i	-8.3%	-6.3%	-1.3%	8.5%	-4.4%	.	.	.	.
